High-throughput results: PubChem, several laboratories
Hits are enriched below; roughly 5.3% of the tested compounds scored in any of these assays.
SUMO Mot1 rescue: yeast Mot1-301 growth rescue at high temperature, primary screen, SUMOylation pathway inhibitor project, S. cerevisiae, ATP luminescence, 38.5C; S. cerevisiae Mot1-301 growth rescue; percent above DMSO median, 100 means doubled; growth rescue, % at 18.8 µM; 320,000 tested, 1% active; AID 2716, 2010;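 active = every valid replicate shows activation above 250% relative to neutral control wells; inactive = the rest, any valid replicate at or below 250%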
HIF act: HIF pathway transcriptional activators, primary screen, cell-based, U2OS HRE-luciferase, luminescence; U2OS HRE-luciferase reporter; normalized: DMSO 0%, desferrioxamine 100%; AID 1910, 2009; activation, % at 7.5 µM (by protocol); 300,000 tested, 0.32% active;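 active = mean activation of at least 10% of the iron chelator positive control signal, with at least half of replicates also reaching 10%; inconclusive = mean and replicate majority disagree about reaching 10%; inactive = mean and most replicates under 10%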
PfM18AAP inh: PfM18AAP inhibitors, malaria aminopeptidase, primary screen, biochemical, QFRET, recombinant enzyme. M18 aspartyl aminopeptidase (Plasmodium falciparum 3D7). H-Glu-NHMec fluorogenic cleavage. inhibition, % at 7.35 µM. 290,000 tested, 1.2% active. AID 1822, 2009;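 active = inhibition above the campaign mean inhibition over all tested compounds plus 3 SD, cut at about 28% in these data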
ALR H2O2 inh: inhibitors of human ALR sulfhydryl oxidase, primary screen, biochemical, H2O2 detection, HRP-luminol luminescence, single point; purified ALR, DTT oxidation; inhibition, % (test concentration not listed); 290,000 tested, 3.8% active; AID 485317, 2010;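 active = mean replicate inhibition above about 79%, with every replicate also reaching it, limit read from the data; inconclusive = only one of the two criteria met; inactive = mean below limit and not every replicate reaching it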
Target sequence (P55789 whole entry, looked up): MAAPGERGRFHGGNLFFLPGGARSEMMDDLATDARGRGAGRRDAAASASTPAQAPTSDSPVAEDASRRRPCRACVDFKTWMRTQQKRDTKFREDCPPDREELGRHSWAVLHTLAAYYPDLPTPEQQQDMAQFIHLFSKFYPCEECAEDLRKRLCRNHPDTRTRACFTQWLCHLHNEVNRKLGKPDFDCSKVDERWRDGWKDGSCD
Each line names hits and unclear results; the compound was inactive in the other large screens.

O=C(CN1CCCC1)NN=C(c1ccccc1)c1ccccc1	SUMO Mot1 rescue 391.9
Cc1ccc(-c2cc(-c3ccc(C)cc3O)[nH]n2)cc1	none
Nc1ccc2nc(CCCCCCCCc3nc4ccc(N)cc4[nH]3)[nH]c2c1	ALR H2O2 inh 96.5
N#Cc1cc(-c2ccccc2)oc1/N=C/c1ccccc1O	ALR H2O2 inh 97.3
CN(C)c1ccc(/C=C/c2nc3ccccc3c(=O)n2-c2ccc(C(=O)O)cc2)cc1	ALR H2O2 inh 99.0
Cc1ccc(NC2CCCN(C(=O)c3ccoc3C)C2)cc1C (centres undefined)	ALR H2O2 inh 98
Cc1noc(C)c1COC(=O)CCN1c2ccccc2Sc2ccccc21	ALR H2O2 inh 92.7 (no result: SUMO Mot1 rescue)
COc1cccc2c3c(c(=O)[nH]c12)CCC(C)(C)O3	ALR H2O2 inh 98
Cc1ccc(C)c(NC(=O)Cn2c([N+](=O)[O-])cnc2C)c1	none
Nc1c(Cl)ncnc1N/N=C/c1ccccn1	none (no result: HIF act)
CCOC(=O)c1cc(-c2nnc(-c3ccc(Oc4ccccc4)cc3)o2)c(C)nc1C	none
Cc1noc(C)c1C(=O)N1CCN(S(=O)(=O)c2cccc(Cl)c2Cl)CC1	none
COCCCNC(=O)COc1ccc(S(=O)(=O)Nc2ccccc2)cc1	none
O=C(O)c1cccc(Nc2nc3ccccc3nc2NS(=O)(=O)c2ccccc2)c1	none (no result: HIF act, PfM18AAP inh)
Clc1ccc(-c2cn3cccnc3n2)cc1	none
COCCSc1ccccc1C(=O)NCCc1ccccc1	none (no result: SUMO Mot1 rescue)
O=C(CCNC(=O)C1CCN(S(=O)(=O)c2ccc(F)cc2)CC1)NCc1cccnc1	none
Cc1ccc(NC(=O)c2cc(NC(=O)/C=C\C(=O)O)ccc2N2CCCCC2)cc1	ALR H2O2 inh 99
COc1ccc(OC(=O)c2ccc(OC)c(S(=O)(=O)N3CCOCC3)c2)cc1	none
COc1ccc(NC(=O)CSc2nnc(C)c3ccccc23)cc1	ALR H2O2 inh 99
CCCCCCn1c(SCC(C)C)nc2c1c(=O)[nH]c(=O)n2C	none (no result: ALR H2O2 inh)
Cc1c(C)n(CC(O)CN2CCCCCC2)c2ccccc12 (centres undefined)	ALR H2O2 inh 98
CC(C)C(=O)NN(C(=O)C(C)C)c1nc2ccccc2s1	ALR H2O2 inh 94.9
Nc1[nH]c2cc([N+](=O)[O-])ccc2c1-c1ccccn1	ALR H2O2 inh 92
CN1C(=O)S/C(=C/c2ccc(OCc3cccc(C(=O)O)c3)cc2)C1=O	none
CN(C(=O)c1ccccc1C(=O)OCC(=O)Nc1cccc(Br)c1)c1ccccc1	none (no result: HIF act, PfM18AAP inh)
O=C(CSc1nnc(NC(=O)C2CC2)s1)NCc1ccc(F)cc1	none
CC(=O)c1ccc(NC(=S)NNC(=O)c2ccccc2[N+](=O)[O-])cc1	ALR H2O2 inh 93.4
O=C1CCC(=O)N1CCc1c[nH]c2ccccc12	none
CC(C)=CCc1cc2c(=O)c3c(O)c4c(cc3oc2c(O)c1O)OC(C)C4(C)C (centres undefined)	none (no result: PfM18AAP inh)
NS(=O)(=O)c1cccc(NC(=O)CSc2nnc(-c3ccccc3F)n2C2CC2)c1	none
COCCN(Cc1ccccc1)C(=O)C1CCN(S(=O)(=O)c2ccc3c(c2)OCCO3)CC1	none (no result: HIF act, PfM18AAP inh, ALR H2O2 inh)
CCCCn1c(N)c(N(CC)C(=O)c2ccc(Cl)c(Cl)c2)c(=O)[nH]c1=O	none
COc1ccc(C(C2C(=O)CC(C)(C)CC2=O)C2C(=O)CC(C)(C)CC2=O)cc1COCC(F)(F)F	ALR H2O2 inh 98.6
CC(=O)Nc1ccc(S(=O)(=O)Nc2nc3ccccc3nc2Nc2cccc(O)c2)cc1	ALR H2O2 inh 82
CCCCCCNCC(=O)N1CCC(Cc2ccccc2)CC1	none
Cc1cc(=O)oc2cc(OCc3ccc(C(=O)OCC(=O)Nc4ccccc4OC(F)F)cc3)ccc12	none
CCn1c(=O)n(CC)c2cc(N3CCCC3)c(NC(=O)c3ccccc3)cc21	ALR H2O2 inh 97
Cc1nn(C)c(Nc2ccc(Br)cc2)c1Br	ALR H2O2 inh 93
CC(C)c1cc(NCCOCCO)n2c(nc3ccccc32)c1C#N	none
COc1cc(O)c(C(CCN2CCCC2)c2ccc(N(C)C)cc2)c(OC)c1 (centres undefined)	none (no result: PfM18AAP inh, ALR H2O2 inh)
Cc1ccc(C2(C)NC(=O)N(CC(=O)Nc3ccccc3N3CCCC3)C2=O)cc1 (centres undefined)	HIF act inconclusive, ALR H2O2 inh 77 (no result: PfM18AAP inh)
Cc1ccc(S(=O)(=O)NNC(=O)c2ccc(O)cc2)cc1	ALR H2O2 inh 97
O=C(CSCc1ccc(C(=O)O)cc1)Nc1ccc2ccccc2c1	ALR H2O2 inh 99
COc1ccc(CCC(C)Nc2ccc(F)c(F)c2)cc1 (centres undefined)	none
C(=N\Nc1nc2ccccc2[nH]1)/c1c[nH]c2ccccc12	ALR H2O2 inh 99
Cc1ccc(NC2CCCN(C(=O)c3cn4cc(Cl)ccc4n3)C2)cc1C (centres undefined)	ALR H2O2 inh 99 (no result: SUMO Mot1 rescue)
COCCNc1oc(/C=C/c2ccccc2)nc1C#N	none
CCN1/C(=C2\SC(=S)N(Cc3ccccc3)C2=O)Sc2ccccc21	none (no result: ALR H2O2 inh)
CCn1c(C(=O)NCCCc2ccccc2)cc2sccc21	none (no result: ALR H2O2 inh)
N#Cc1c(C(F)(F)F)cc(-c2ccccc2Cl)[nH]c1=O	none (no result: ALR H2O2 inh)
Cc1cc(C)c2cc(C#N)c(SCC(=O)Nc3cc(C)on3)nc2c1	none
Cc1noc(C)c1COC(=O)C1CC(O)CN1S(=O)(=O)c1ccc(Cl)cc1 (centres undefined)	HIF act 61 (no result: ALR H2O2 inh)
COCCCNCCCCOc1ccc(Br)cc1C	SUMO Mot1 rescue 269
O=C(NN1C(=O)/C(=C/c2ccc(O)c(O)c2)SC1=S)c1ccccc1	PfM18AAP inh 65, ALR H2O2 inh 99
CN(C)S(=O)(=O)N1CCc2ccccc21	none
CNc1oc(/C=C/c2ccccc2)nc1C#N	PfM18AAP inh 34
N#Cc1nc(-c2ccccc2F)oc1NCCN1CCOCC1	ALR H2O2 inh 96.0
O=C(O)c1cc(-c2ccc(Cl)s2)nc2ccccc12	ALR H2O2 inh 93
Oc1cccc(/C=N/c2c(-c3ccco3)nc3ccccn23)c1	HIF act 18
Nc1ccc(C(=O)Nc2cccc(N)c2)cc1	ALR H2O2 inh 99
COc1ccccc1N1CCN(S(=O)(=O)c2cnc[nH]2)CC1	ALR H2O2 inh 98
CC(=O)NC(CC(=O)OCc1ccc([N+](=O)[O-])cc1)c1ccccc1 (centres undefined)	SUMO Mot1 rescue 497
CCCn1c(=NC(=O)c2c(-c3c(F)cccc3Cl)noc2C)c(C(=O)OCC)cc2c(=O)n3ccccc3nc21	HIF act 23.3
CCC(CO)Oc1cc(NC(=O)Cc2ccccc2)c2ncn(C(C)C)c2c1 (centres undefined)	none (no result: HIF act, PfM18AAP inh)
COc1ccccc1/C=C/C=N/n1c(-c2cc(C)[nH]n2)n[nH]c1=S	ALR H2O2 inh inconclusive
CCOc1cccc(/C=N/NC(=O)c2cc(C3CC3)[nH]n2)c1O	ALR H2O2 inh 98
O=C(Cc1ccc(Cl)cc1)Nc1ccc(CN2CCCCC2)cc1	none
O=C(Oc1ccc(/C=N/O)cc1)c1ccccc1Cl	ALR H2O2 inh 99
Cc1ccc(O)c(/C=N/NC(=O)CN2CCCC2)c1	HIF act 14.8
CCOc1ccccc1-c1nnc(SCC(=O)NC2(C#N)CCCC2)o1	none (no result: HIF act, PfM18AAP inh)
Cc1[nH]c2ccccc2c1Cc1nnc(SCc2ccccc2)o1	none
Nc1ccc2nc(CCCCc3nc4ccccc4[nH]3)[nH]c2c1	ALR H2O2 inh 99.6
